Screening data: PubChem, several laboratories
Shown are actives, neighbours in structure and some others; about 3.1% of the full set was active somewhere.
Rin1-Abl PPI inh – blocks binding of human Rin1 to Abl; AID 588664; TR-FRET Rin1/Abl binding, biochemical; actives 0.4% (n = 360,000); inhibition, % at 7.35 µM; P00519+Q13671; in the data active means inhibition above about 5%, passing the limit was not always enough
UHRF1 MBD2 ctr – human UHRF1 methylated DNA binding inhibitors; UHRF1 binding to methylated oligo, TR-FRET; Q96T88; AID 687016; actives 0.75% (n = 370,000); inhibition, % at 4.4 µM; in the data active means inhibition above about 21%;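 further: UHRF1 SRA domain binding a hemimethylated CpG hairpin DNA probe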
MBD2 inh – MBD2-methylated oligo binding inhibition; TR-FRET, MBD2 binding to methylated oligonucleotide; inhibition, % at 4.4 µM; Q9UBB5; AID 686964; actives 0.31% (n = 370,000); in the data active means inhibition above about 13%
KLK7 zymogen act – proKLK7 (human) activation, primary screen; P49862; purified proKLK7, EDANS-DABCYL substrate fluorescence; 100% is mature enzyme control, 0% vehicle; activation, % at 7 µM; AID 652039; actives 0.9% (n = 370,000);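 active means activation above the mean of all tested compounds plus 3 SD, computed per campaign excluding outliers beyond control limits, cut at about 13% in these data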
LEDGF integ inh – blocks HIV-1 LEDGF/p75-dependent DNA integration. TR-FRET IN-LEDGF/p75 DNA integration, Eu/Cy5. inhibition, % at 3.7 µM. actives 0.64% (n = 370,000). AID 743269;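 active means inhibition above the screen-wide mean plus 3 SD, cut at about 13% in these data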;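 further: signal is the Cy5 over europium emission ratio at 671 and 618 nm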
Neddylation inh – inhibitors of human cullin neddylation; AID 651699; actives 0.58% (n = 360,000); P61081+Q13564; TR-FRET cullin neddylation, biochemical; calls only at 25 µM; in the data active means inhibition above about 36%
Target sequence (P61081 whole entry, looked up): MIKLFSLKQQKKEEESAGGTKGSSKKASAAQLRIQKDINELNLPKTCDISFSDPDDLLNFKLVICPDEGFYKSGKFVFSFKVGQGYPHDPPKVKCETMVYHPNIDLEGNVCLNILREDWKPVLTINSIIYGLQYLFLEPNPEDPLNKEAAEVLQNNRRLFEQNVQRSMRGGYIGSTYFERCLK
Target sequence (Q13564 whole entry, looked up): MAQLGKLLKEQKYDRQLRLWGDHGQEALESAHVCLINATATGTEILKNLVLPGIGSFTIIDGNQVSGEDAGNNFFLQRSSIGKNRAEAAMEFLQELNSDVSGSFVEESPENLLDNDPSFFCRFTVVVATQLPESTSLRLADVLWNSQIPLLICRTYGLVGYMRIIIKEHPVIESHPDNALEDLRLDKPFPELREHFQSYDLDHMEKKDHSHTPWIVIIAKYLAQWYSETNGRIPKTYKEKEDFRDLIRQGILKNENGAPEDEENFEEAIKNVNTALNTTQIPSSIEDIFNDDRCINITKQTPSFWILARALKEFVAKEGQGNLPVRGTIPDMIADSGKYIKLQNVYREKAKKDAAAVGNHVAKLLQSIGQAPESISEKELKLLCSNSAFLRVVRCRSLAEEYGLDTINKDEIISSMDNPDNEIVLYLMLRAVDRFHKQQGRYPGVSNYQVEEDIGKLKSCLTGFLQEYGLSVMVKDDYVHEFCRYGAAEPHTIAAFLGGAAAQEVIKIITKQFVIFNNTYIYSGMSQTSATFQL
proKLK7 act conf – confirmation of human kallikrein-7 zymogen activators | actives 68% (n = 3,200) | activation, % at 7 µM | purified proKLK7, EDANS-DABCYL substrate fluorescence; scaled: vehicle 0, mature enzyme 100 | AID 686949 | shares compounds with KLK7 zymogen act;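 active means activation, as change over the incubation, above the mean of all tested compounds plus 3 SD, cut at about 13% in these data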
EDANS-DABCYL int – counter-screen for kallikrein-7 activators: EDANS-DABCYL optical interference. actives 80% (n = 3,200). activation, % at 7 µM. shares compounds with KLK7 zymogen act. EDANS-DABCYL substrate fluorescence interference, no enzyme, 4 h; solvent 0%, active enzyme control 100%. AID 686952;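 active means activation above the all-compound mean plus 3 SD, ignoring values outside control-based bounds, cut at about 4.8% in these data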;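 further: value is the 4 h activation minus the activation read at time zero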
Hits are given with their value; . = inactive; / = not tested or not shown.

SMILES | Rin1-Abl PPI inh | UHRF1 MBD2 ctr | MBD2 inh | KLK7 zymogen act | LEDGF integ inh | Neddylation inh | proKLK7 act conf | EDANS-DABCYL int
CCCc1cc(=O)oc2c3c(cc(OCC(=O)N[C@@H](CSC)C(=O)O)c12)OC(C)(C)CC3 | . | . | . | 31.8 | . | / | 35.3 | 30.6
COC(=O)[C@]12C[C@H](CC(=O)NCC3CCCCC3)C(=O)N(Cc3ccc(Cl)cc3Cl)C1=C[C@H](C1CCCC1)O[C@@H]2C | / | . | . | . | . | / | / | /
CCOc1c2ccc(C(=O)NCc3ccco3)cc2nn1CCOC | . | . | . | 18 | . | / | 24 | 29
Cn1c(Cc2cccs2)nnc1SCC(=O)Nc1ccc2c(c1)OCO2 | / | . | . | . | . | / | / | /
C=CCNC(=S)NNC(=O)c1cccn(Cc2ccc(Cl)cc2)c1=O | . | . | . | 27 | . | . | 39 | 47
COc1ccccc1Oc1c(C)oc2c(CN(C)C)c(O)ccc2c1=O | . | . | . | 51 | . | / | 66 | 71
CCc1cc(=O)oc2c3c(cc(OCC(=O)N[C@H](C(=O)O)[C@H](C)CC)c12)OC(C)(C)CC3 | . | . | . | 47.9 | . | / | 48.6 | 49.2
CC(C)CCN1C(N(C)C)=NC[C@@H]1C | . | . | . | . | . | . | / | /
CCN(Cc1cn(Cc2ccccc2)nn1)S(=O)(=O)c1ccc(N2CCCC2)cc1Br | / | . | . | . | . | / | / | /
CC1(C)Cc2ccccc2C(CSc2ccccc2C(=O)O)=N1 | . | . | . | . | . | . | / | /
Cc1cc(S(=O)(=O)N2CCCCC2CCNC(=O)C(=O)NCC2CCCO2)ccc1F (configuration not stated) | . | . | . | . | . | . | / | /
CC(=O)Nc1ccc(S(=O)(=O)Nc2cccc(-c3csc(C)n3)c2)cc1 | . | . | . | . | . | . | / | /
Cc1c(N(C)S(=O)(=O)c2ccc(Cl)c(C(=O)NCC(C)(C)N3CCOCC3)c2)c(=O)n(-c2ccccc2)n1C | . | . | . | . | . | . | / | /
N#CC(=Nc1cccc(F)c1)C1=C(O)c2ccccc2C1=O | . | . | . | . | . | . | / | /
C#CCOc1ccc(C2C3=C(COC3=O)Nc3cc4c(cc32)OCO4)cc1OC (configuration not stated) | . | . | . | 69 | . | . | . | .
COc1ccccc1CNC(=O)CN1C(=O)c2cccc(N)c2C1=O | . | . | . | 50 | . | / | . | 44
CCc1ccc([C@H]2[C@@H]3C(=O)C[C@@H]4C(=O)N(Cc5ccccc5)C(=O)[C@@H]4[C@@H]3CN2S(=O)(=O)c2ccc(C)cc2)cc1 | . | . | . | . | . | . | / | /
O=C(O)c1cc2nccc(-c3ccco3)n2n1 | . | . | . | 18 | . | / | 23 | 22
CC(=O)c1cc2c(ccc3ccccc32)oc1=O | . | . | . | . | . | / | / | /
CCOC(=O)c1[nH]c2cc(OC)c(OC)cc2c1N | . | . | . | 13 | . | . | 30 | 31
O=C(N[C@H]1CC[C@@H](CCNS(=O)(=O)c2ccccc2Cl)O[C@@H]1CO)c1ccccc1 | / | . | . | . | . | . | / | /
CCN(CC)Cc1c(O)ccc2c(=O)c(Oc3ccccc3OC)c(C)oc12 | . | . | . | 89 | . | / | 65 | 69
COC(=O)c1cccc(C23CC4(C2)[C@H](CN(Cc2cccnc2)[C@@H]4c2ccccc2)C3c2ccc(C(F)(F)F)cc2)c1 (some centres not stated) | / | . | . | . | . | / | / | /
CCCC(=O)Nc1ccc(-c2cn3cccnc3n2)cc1 | . | . | . | 57.7 | . | / | 67.1 | 62.6
COc1ccc(S(=O)(=O)N(C)C[C@H]2Oc3c(NC(=O)C4CCCCC4)cccc3C(=O)N([C@H](C)CO)C[C@@H]2C)cc1 | . | . | . | . | . | . | / | /
SMILES | Rin1-Abl PPI inh | UHRF1 MBD2 ctr | MBD2 inh | KLK7 zymogen act | LEDGF integ inh | Neddylation inh | proKLK7 act conf | EDANS-DABCYL int
COc1ccc(C2CC(c3ccc(Cl)cc3)=NN2c2ccc(S(N)(=O)=O)cc2)cc1 (configuration not stated) | . | . | . | . | . | / | / | /
Cc1ccc(CNC(=O)OC2CC3CC2[C@H]2CCCCN2C3=O)cc1 (some centres not stated) | / | . | . | . | . | . | / | /
Nc1c(C(=O)N2CCOCC2)cnn1Cc1ccccc1 | / | . | . | . | . | / | / | /
Cc1ccc(S(=O)(=O)N2CCOCC2)cc1C(=O)NCc1ccccc1CN1CCCC1 | . | . | . | . | . | . | / | /
CSC[C@H](NC(=O)COc1cc2c(c3oc(=O)c(C)c(C)c13)CCC(C)(C)O2)C(=O)O | . | . | . | 60.2 | . | / | 62.4 | 70.3
COc1cccc(CNC(=S)Nc2ccc3c(c2)c(=O)n(C)n3C)c1 | . | . | . | 25 | . | / | . | 13
C=CCN1C2CCCC1CC(NC(=O)Nc1cc(C)cc(C)c1)C2 (configuration not stated) | . | . | . | . | . | . | / | /
CC1CCN(S(=O)(=O)c2ccc(NC(=O)Cc3cccs3)cc2)CC1 | . | . | . | . | . | . | / | /
Cc1ccc2cc3cc(C(=O)NCCCN4CCCCCC4)oc3nc2c1 | . | . | . | 18 | . | / | . | 11
COCCn1c(SCC(=O)Nc2ccccc2OC)nnc1-c1ccco1 | . | . | . | . | . | . | / | /
C=CCN(c1ccccc1)S(=O)(=O)c1cccc(C(=O)Oc2ccc3c(C)cc(=O)oc3c2)c1 | . | . | . | 42 | . | / | 405 | 422
c1ccc(-c2ccc(OCCOCCn3cncn3)cc2)cc1 | . | . | . | . | . | . | / | /
Cc1cc2nc(/C=C/c3nc4cc(C)c(C)cc4[nH]3)[nH]c2cc1C | . | . | . | . | . | / | / | /
COc1ccc(CN2CCN(C(=O)CCC(=O)c3ccc(C)s3)CC2)cc1OC | . | . | . | . | . | . | / | /
CCOc1cc(C(=O)Nc2ccc(S(=O)(=O)N3CCCCC3)cc2)ccc1OCC(=O)N1CCOCC1 | . | . | . | 20 | . | . | 14 | 15
c1ccc2c(-c3cnc4cccnn34)cncc2c1 | . | . | . | 25 | . | / | 20 | 21
CCc1nc2ccc(C(=O)NCCc3c[nH]c4ccccc34)cn2c1N(C=O)CCC(C)C | . | . | . | . | . | . | / | /
Cc1cccc(C2=NN(c3ccccc3)[C@@H](C(=O)N3CCOC3=O)[C@@H]2C)c1 | . | . | . | 26 | . | . | 114 | 70
Cc1cc2[nH]c(=O)c(=O)[nH]c2cc1S(=O)(=O)NCc1ccccc1 | . | . | . | 23 | . | / | . | 6.0
CCN1C(=O)c2cccc3c(S(=O)(=O)N(C)C)ccc1c23 | . | . | . | 65 | . | / | 73 | 75
ClC(Cl)(Cl)c1nc2ccccc2n2nncc12 | . | . | . | . | . | . | / | /
